Data from PubChem BioAssay (NCI).
About 83,000 compounds went through this panel and 20% of them were active in at least one assay; those are over-represented in the sample as a whole.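 Results are percent growth after 48 hours of single-concentration exposure. 100 means growth as in untreated cells, lower positive values show inhibition; negative values down to -100 show cell death.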 Values without a mark were called inactive. The source made the active and inactive calls. How the source made its calls: active means growth percent below 10; inactive means the rest.

Key:
Assay in all cases: NCI-60 one-dose screen, 48 h (100 = growth as untreated, 0 = no growth, -100 = all killed)
Details in all cases: 10 µM unless noted
SK-MEL-2 melanoma = tested on: SK-MEL-2 melanoma
EKVX NSCLC = tested on: EKVX NSCLC
SN12C renal = tested on: SN12C renal
UO-31 renal = tested on: UO-31 renal
TK-10 renal = tested on: TK-10 renal
CAKI-1 renal = tested on: CAKI-1 renal
A498 renal = tested on: A498 renal
CCRF-CEM leukemia = tested on: CCRF-CEM leukemia
MOLT-4 leukemia = tested on: MOLT-4 leukemia
ACHN renal = tested on: ACHN renal

| Compound | growth (SK-MEL-2 melanoma) | growth (EKVX NSCLC) | growth (SN12C renal) | growth (UO-31 renal) | growth (TK-10 renal) [%] | growth (CAKI-1 renal) | growth (A498 renal) | growth (CCRF-CEM leukemia) | growth (MOLT-4 leukemia) | growth (ACHN renal) |
| --- | --- | --- | --- | --- | --- | --- | --- | --- | --- | --- |
| CCOC(CNCc1cc(C)c2[nH]c3ccccc3c2c1C)OCC | 62.2% | 90% | 69.7% | 45.1% | 77.3 | 71.4% | 39.8% | 77.5% | 62.5% | – |
| Cc1ccc(C(NC(=O)c2ccccc2)c2ccc3cccnc3c2O)cc1 (centres undefined) | 18.5% | 17.3% | 14.1% | -3.13% (active) | 16 | 9.05% (active) | 24.9% | 5.39% (active) | 8.31% (active) | – |
| c1ccc(Nc2ccc(Nc3nc(-c4ccccc4)nc4ccccc34)cc2)cc1 | 83.1% | 87.1% | 87.9% | 63.7% | 98.5 | 71.2% | – | 52.7% | 53% | – |
| N#CSCC1CC(O)(c2ccccc2)C(c2ccccc2)C(c2ccc(Cl)cc2)O1 (centres undefined) | -42.7% (active) | -40% (active) | -91.9% (active) | -93.1% (active) | – | -67.1% (active) | 6.8% (active) | 10.2% | -10% (active) | -71.6% (active) |
| COc1ccc(CNC(=O)c2c(C)n([O-])c3ccc(OC)cc3[n+]2=O)cc1 | 102% | 87.8% | 108% | 21.9% | 104 | 230% | 104% | 100% | 103% | – |
| CSc1nc(N)c2c(n1)N(C)C=NS2(=O)=O | 123% | 113% | 99.3% | 87.1% | 109 | 98.2% | – | 94.4% | 107% | – |
| O=C1CSC(c2ccccc2O)N1c1nnc(Cn2ccnc2)o1 (centres undefined) | 90.3% | 81.5% | 66.1% | 32.9% | – | -37.5% (active) | 99.5% | 34% | 48.6% | 53.6% |
| CCSc1nc(Nc2ccc(S(=O)(=O)Nc3ccon3)cc2)c(C#N)c(-c2cccc(Br)c2)n1 | 119% | 87.7% | 99.2% | 102% | – | 87.8% | 93.7% | 77.7% | 72.6% | 91.3% |
| O[N+]1=CC=CCC1=S.On1ccccc1=S.[Zn] | -67.8% (active) | -84.4% (active) | -82.4% (active) | -97.9% (active) | – | -85.6% (active) | -83.4% (active) | -34.5% (active) | -36.1% (active) | -91.2% (active) |
| C[C@H](C(=O)N[C@@H](Cc1ccc(-c2ccccc2)cc1)C(=O)NC1CC(C)(C)NC(C)(C)C1)c1ccc(-c2ccccc2)c(F)c1 | -54.9% (active) | -7.01% (active) | -50.7% (active) | -85.5% (active) | – | – | -4.66% (active) | -20.9% (active) | -42.4% (active) | -86.9% (active) |
| CSc1nc2nc3c(c(-c4ccc(C)cc4)c2c(=O)[nH]1)CN(C)C/C3=C\c1ccc(C)cc1 | 112% | 83.5% | 102% | 86.1% | – | 93.7% | 85.6% | 85.2% | 87.2% | 94.9% |
| O=C1NCCc2c1noc2-c1ccccc1 | 101% | 97.8% | 109% | 88.2% | – | – | 105% | 109% | 97.5% | 106% |
| O=C(O)CCC(=O)OC[C@@H](NC(=O)C(Cl)Cl)[C@H](O)c1ccc([N+](=O)[O-])cc1 | 105% | 106% | 92.9% | 72% | – | 89.6% | 117% | 89.7% | 90.7% | 88.1% |
| C[C@H]1c2cccc(O)c2C(O)=C2C(=O)[C@]3(O)C(O)=C(C(N)=O)C(=O)[C@@H](N(C)C)[C@@H]3[C@@H](O)[C@@H]21 | 56.1% | 46.7% | 53.6% | 32.6% | – | 14% | 59.9% | 39.1% | 51.5% | 27.1% |
| COc1cc(/C=C2\SC(N3CCCCC3)=NC2=O)ccc1OCCCCCCOc1ccc(/C=C2\SC(N3CCCCC3)=NC2=O)cc1OC | 2.01% (active) | 31.4% | 25.3% | 33.5% | – | 4.5% (active) | 7.57% (active) | 1.05% (active) | 7.46% (active) | 23.1% |
| CCSc1nc(-c2ccco2)n2nc(-c3ccco3)cc2n1 | 129% | 76.1% | 95.8% | 72.4% | – | 84.3% | 91.7% | 86.7% | 118% | 88.8% |
| Cc1n(Cc2ccc3ccccc3c2)c2ccccc2[n+]1Cc1ccc2ccccc2c1 | -74.6% (active) | 9.57% (active) | -44.2% (active) | 30.7% | – | – | -11.5% (active) | -45.1% (active) | -54.7% (active) | 25.3% |
| CC(C)Sc1nc(-c2ccc(Br)cc2)c(C#N)c(N2CCCCC2)n1 | 108% | 93.3% | 94.3% | 95.3% | – | 95.9% | 83.8% | 95.2% | 110% | 101% |
| CC1C(=O)NC2=Nc3ccccc3C(=O)NN21 (centres undefined) | 96% | 88.3% | 99.7% | 64% | – | 94.5% | 116% | 97.3% | 94.3% | 93.8% |
| OC(c1ccccc1)C(NCc1ccccc1)c1ccccc1 (centres undefined) | 120% | 86% | 104% | 92% | – | 62.8% | 87.7% | 97.3% | 100% | 99.5% |
| C#C[C@]1(O)CCC2C3CCc4cc(O)ccc4C3CC[C@@]21C (some centres undefined) | 18.5% | 31.6% | 52.3% | 55.7% | – | 45.3% | 49.2% | 39% | 23.4% | 60.4% |
| NS(=O)(=O)c1cc(C2(O)NC(=O)c3ccccc32)ccc1Cl (centres undefined) | 113% | 108% | 101% | 76.4% | – | 93.9% | 129% | 98.9% | 93.6% | 90.7% |
| C[C@H](C(=O)N[C@@H](Cc1ccc(-c2ccccc2)cc1)C(=O)NC1CC(C)(C)N(C)C(C)(C)C1)c1ccc(-c2ccccc2)c(F)c1 | -70.9% (active) | -47.8% (active) | -59.2% (active) | -80.9% (active) | – | – | -18.2% (active) | -45.9% (active) | -60.9% (active) | -87.8% (active) |
| Cc1onc(-c2ccccc2Cl)c1C(=O)N[C@@H]1C(=O)N2[C@@H]1SC(C)(C)[C@@H]2C(=O)O | 110% | 104% | 103% | 80.4% | – | 96.6% | 114% | 96.6% | 90.5% | 104% |
| C[C@@H]1[C@H]2[C@H](C=C3[C@@H]4CC[C@H]5Cc6nc7c(nc6C[C@]5(C)[C@H]4C[C@@H](O)[C@@]32C)C[C@@H]2CC[C@H]3C4=C[C@@H]5O[C@@]6(CC[C@](C)(CO)O6)[C@@H](C)[C@@]5(O)[C@@]4(C)[C@H](O)C[C@@H]3[C@@]2(C)C7)O[C@]12CCC(C)(C)O2 | 30.8% | 21.8% | 67.9% | -6.3% (active) | – | – | -72.6% (active) | 2.79% (active) | -21.1% (active) | 42.5% |
| N#Cc1c(-c2ccc(F)cc2)n2c(nc1=O)SC(=O)C2=O | 92% | 91.3% | 91.1% | 110% | – | 86.4% | 70% | 85.4% | 90.5% | 90.3% |
| O=C(CNc1ccc2c(c1)C(=O)c1ccccc1C2=O)Nc1ccc2c(c1)C(=O)c1ccccc1C2=O | -74.4% (active) | -18.5% (active) | -87% (active) | -96.5% (active) | – | -80.8% (active) | 27.6% | -11.6% (active) | -36.6% (active) | -94.3% (active) |
| CN1CCN(c2nc3scc(-c4ccccc4)c3c(=O)[nH]2)CC1 | 104% | 90.3% | 100% | 81.4% | – | – | 91% | 103% | 95.5% | 107% |
